# Test results reported in PubChem BioAssay AID2685 (National Center for Advancing Translational Sciences (NCATS), 2010).
# Out of some 320,000 compounds screened, about 2,100 (0.66%) were called active. About 53% were inconclusive and are not listed. Calls follow the shape of the dose curve; as a rule, active = well fitted inhibition curve with a large enough effect in the signal ratio, with a control signal flat (not every such curve was filed as active); inconclusive = small, poorly fitted or top-dose-only effect, or effect the other way, or a change in a side signal; inactive = flat fitted curve, though single readings scatter; the % refers to the signal ratio. What follows is part of a selection rich in actives, with near analogues and random picks from the rest.
# Experiment: qHTS Assay for Lipid Storage Modulators in Drosophila S3 Cells;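 as to cell number change: cells counted by Cell Tracker Red CMTPX staining in the red channel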
# Conditions: BODIPY lipid droplet fluorescence, 18-24 h, cells fed with added oleic acid; cell number change: measured here: cell count max response; series mostly up to 46.1 µM
# Method in brief: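 Drosophila S3 cells loaded with oleic acid (400 uM, as added) and compounds at several concentrations; lipid droplets imaged by 488-nm laser-scanning cytometry, 500–530 nm intensity and object ratio to cell channel. Percent activity normalized to 20 uM Triacsin C.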
# Potency is read from the fitted curve at half-maximal effect.
SMILES,Potency,cell number change [%]
CC(C(=O)Nc1ccc2c(c1)OCCO2)N(C)Cc1c(F)cccc1Cl (stereo not drawn),inactive,
COc1ccc(/C=N/NC(=O)c2ccncc2)cc1CSc1nc2ccccc2s1,inactive,1.7
COC(=O)c1ccc(-n2c(C)ccc2-c2ccccc2)cc1,inactive,
O=C1N=C(N2CCN(c3cccc4ccccc34)CC2)S/C1=C/c1cccs1,inactive,
CC1CN(c2nc3ccccc3nc2SCC(=O)Nc2ccc(F)cc2)CC(C)O1 (stereo not drawn),20.6 µM (active),22.5
Cc1onc(-c2ccccc2Cl)c1C(=O)N1CCCCCC1,25.9 µM (active),0.806
CC(=O)Nc1ccc(S(=O)(=O)c2ccc(C)cc2)cc1,inactive,-22.1
CCC(C)(C)n1nnnc1C(c1cccnc1)N1CCN(c2cccc(C(F)(F)F)c2)CC1 (stereo not drawn),inactive,-8.43
Cc1ccc(S(=O)(=O)C(CCC(=O)N2CCOCC2)S(=O)(=O)c2ccc(C)cc2)cc1,inactive,-12.5
COc1ccc(-n2nc3c(c2NC(=O)CCCl)CSC3)cc1,inactive,1.89
O=C1OCCC1Sc1nnc(-c2cccc(Br)c2)o1 (stereo not drawn),20.6 µM (active),-11.2
CC(C(=O)NCC1(c2ccccc2)CCCC1)N1CCOCC1 (stereo not drawn),inactive,9.07
Cc1nnsc1C(=O)NC1CCCc2c1cnn2-c1ccccc1F (stereo not drawn),4.11 µM (active),
CCn1c(SCc2cc(=O)n3ccsc3n2)nc2ccccc21,inactive,0.881
COc1ccc(N2C(=O)CC(N(CCc3ccc(OC)c(OC)c3)C(=S)Nc3ccccc3)C2=O)cc1 (stereo not drawn),inactive,-11.8
CC(=O)c1cccc(NC(=O)COc2ccc(S(=O)(=O)N3CCCCC3)cc2)c1,inactive,12.3
CC1(C)CSC(=NCCc2ccccc2)N1C(=O)c1ccc(C#N)cc1,1.3 µM (active),-0.734
CCOc1ccc(S(=O)(=O)N2CCC(C(=O)NCc3ccncc3)CC2)cc1Cl,inactive,-18.4
CCC(C)NC(=O)C1c2ccccc2C(=O)N1Cc1cc(OC)ccc1OC (stereo not drawn),inactive,8.31
CCCCc1ccc(NC(=O)CSc2nc(=O)n(CCN3CCOCC3)c3c2CCC3)cc1,inactive,7.1

SMILES,Potency,cell number change [%]
COc1ccc(OC)c(NC(=O)CC2SC(=Nc3ccc(F)cc3)N(CCC3=CCCCC3)C2=O)c1 (stereo not drawn),inactive,1.52
COc1ccccc1CNC(=O)C(c1ccccc1)c1ccccc1,inactive,13.6
CCc1cc(Br)ccc1NC(=S)NCCc1ccccc1,inactive,-12.4
Cc1ccccc1CSc1nnc(NC(=O)Cc2cccs2)s1,inactive,0.934
CC(C)NC(=O)c1ccc(OC2CSC2)cc1,inactive,2.39
OCC[n+]1ccc(/C=C/c2c[nH]c3ccccc23)cc1,inactive,-1.83
CCOc1ccccc1OCCCC(=O)Nc1nc2ccccc2[nH]1,inactive,
COc1ccc(Br)cc1CNC(=O)CCC(=O)n1nc(C)c2ccccc21,inactive,-11.3
COC(=O)c1oc(-c2ccc(Cl)cc2)nc1C,inactive,-10.5
Cc1cc(Cl)ccc1NC(=O)CN1CCN(C(=O)c2ccco2)CC1,4.61 µM (active),2.78
CSc1nsc(SCC(=O)Nc2ccc(C(N)=O)cc2)n1,6.51 µM (active),8.7
COC(=O)c1c(NC(=O)C2CC2)sc2c1CCN(C(C)=O)C2,inactive,
Cc1cc(Oc2nnnn2-c2ccccc2)ccc1Cl,inactive,
CSc1nnc(-c2sc3cc(Cl)ccc3c2Cl)n1C,23.1 µM (active),-10.5
Cc1cc(NS(=O)(=O)c2ccc(NC(=O)CN3C(=O)c4ccccc4C3=O)cc2)nc(C)n1,inactive,
Cc1nnc(SCC(=O)Nc2ccc(N3CCOCC3)cc2)n1-c1ccccc1,inactive,-17.5
CC(=O)Nc1ccc(S(=O)(=O)N2CCCN(S(=O)(=O)c3ccc(C)cc3)CC2)cc1,inactive,-14.2
O=C(Cc1ccc(Br)cc1)Nc1cccc(S(=O)(=O)N2CCOCC2)c1,inactive,-12.5
Cc1ccccc1NC(=O)C(=O)Nc1ccccc1C,inactive,0.926
Cc1ccc(S(=O)(=O)NC(CC(=O)O)c2ccc(F)cc2)cc1 (stereo not drawn),inactive,2.4

SMILES,Potency,cell number change [%]
COC(=O)c1ccccc1NC(=O)c1cccnc1,inactive,10.2
CN1CCN(C(c2cccnc2)c2ccc3cccnc3c2O)CC1 (stereo not drawn),inactive,8.11
CCOC(=O)N1CCN(C(=O)c2ccc3c(=O)n(CCc4ccccc4)c(=O)[nH]c3c2)CC1,inactive,
COc1cccc(N2C(=NC(=O)CCc3ccccc3)SC3CS(=O)(=O)CC32)c1 (stereo not drawn),inactive,-7.96
O=C(c1ccccc1)c1nc2c(n1O)CCCCC2,inactive,
COc1ccc(-c2csc3nc(C(C)(C)C)oc(=O)c23)cc1OC,inactive,0.241
CCS(=O)(=O)c1nc(S(=O)(=O)c2ccc(C)cc2)c(NCCN2CCOCC2)s1,inactive,
CC(=O)N=c1c(C#N)cc2c(=O)n3cccc(C)c3nc2n1CCCOC(C)C,inactive,13.1
CCOc1ccc(S(=O)(=O)N2CCCC(C(=O)N3CCOCC3)C2)cc1Cl (stereo not drawn),inactive,16.4
CCOC(=O)N1CCN(c2c(NC3CCN(Cc4ccccc4)CC3)c(=O)c2=O)CC1,inactive,6.86
CC1CCCCC1NC(=O)COC(=O)Cc1ccc(Cl)cc1 (stereo not drawn),inactive,-17.8
O=C1C2C(c3ccccc3)CC=CC2[C@H](c2ccc(C(F)(F)F)cc2)N1Cc1ccccc1 (stereo partly drawn),18.4 µM (active),
CC(C)(C)OC(=O)[C@H](Cc1ccccc1)NC(=O)c1[nH]cnc1C(=O)Nc1ccc(Cl)cc1,inactive,-19.3
NC(=O)C1CCCN(Cc2ccc(Cl)cc2)C1 (stereo not drawn),29.1 µM (active),-11.1
COc1cc(OC)c(C(=O)Nc2ccc(S(=O)(=O)N3CCCCC3)cc2)cc1OC,6.51 µM (active),2.89
CN(C)CCCNC(=O)C1CCNCC1,inactive,-14.6
COc1ccc(C(=O)N2CCCC(CCC(=O)N3CCN(c4ccccn4)CC3)C2)cc1 (stereo not drawn),8.2 µM (active),-15.8
CCN(CC)S(=O)(=O)c1c(OC)cc(C)c(Cl)c1C,inactive,8.74
CC(C)OCCCNC(=O)C(NC(=O)c1ccc(Cl)cc1)C(C)C (stereo not drawn),inactive,4.94
Cc1ccc(-c2nnn(CC(=O)N3C(C)CCCC3C)n2)cc1 (stereo not drawn),10.3 µM (active),-11
